In PubChem BioAssay AID488920 (Sanford-Burnham Center for Chemical Genomics, 2010):
Unmarked numbers belong to inactive results. No stated cut-off is given here; in the data, active means IC50 below about 3 µM; inactive means the rest.

Experiment: luminescent readout interference, potency – biochemical, luminescence, artefact control for SENP inhibitor project, dose response (AID 488920)
Settings: luminescence interference counterscreen, spectral interferers

Row | SMILES | IC50 [µM]
1 | CCC(C)NC(=O)c1c(N)n(CCCOC)c2nc3ccccc3nc12 (stereo not drawn) | > 5
2 | COc1cc2c(cc1OC)-c1c(OC)c(OC)cc3c1C(C2)N(C)CC3 (stereo not drawn) | > 5
3 | CCOC(=O)c1c(NS(=O)(=O)c2ccccc2)n(CCCOC)c2nc3ccccc3nc12 | > 5
